Records with an inconclusive call do not appear. Activity calls are given as the source filed them.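 Rule for the calls, unless noted: active = normalized viability below 100% at a tested concentration; inactive = the rest.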
Legend:
[1] = growth inhibition of DIPG glioma cells, dose response, cell-based, SU-DIPG-XVII, MIPE5.0, CellTiter-Glo, qHTS (AID 1347060; cut-off not given, nearly all actives have AC50 up to about 26 µM;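 for AC50: cells exposed to compound for 48 hours before viability readout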); details: SU-DIPG-XVII viability, CellTiter-Glo ATP luminescence
[2] = growth inhibition of DIPG glioma cells, dose response, cell-based, SU-DIPG-XIII, MIPE4.0, CellTiter-Glo, qHTS (AID 1347061; cut-off not given, nearly all actives have AC50 up to about 37 µM;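 note: cells exposed to compound for 48 hours before readout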); details: SU-DIPG-XIII viability, CellTiter-Glo ATP luminescence
[3] = growth inhibition of DIPG glioma cells, dose response, cell-based, JHH-DIPG-1, MIPE4.0, CellTiter-Glo, qHTS (AID 1347062; cut-off not given, nearly all actives have AC50 up to about 27 µM;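 for AC50: cells exposed to compound for two days before readout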); details: JHH-DIPG-1 viability, CellTiter-Glo ATP luminescence
[4] = growth inhibition of DIPG glioma cells, dose response, cell-based, SU-DIPG-IV, MIPE4.0, CellTiter-Glo, qHTS (AID 1347063; cut-off not given, nearly all actives have AC50 up to about 30 µM;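 note: compound exposure lasted 48 hours before the viability readout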); details: SU-DIPG-IV viability, CellTiter-Glo ATP luminescence
[5] = growth inhibition of DIPG glioma cells, dose response, cell-based, SU-DIPG-XIII, MIPE5.0, CellTiter-Glo, qHTS (AID 1347064; cut-off not given, nearly all actives have AC50 up to about 23 µM;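 for AC50: cells exposed to compound for 48 hours before the viability read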); details: SU-DIPG-XIII viability, CellTiter-Glo ATP luminescence
[6] = JHH-DIPG-1 glioma cell viability, MIPE5.0 library, CellTiter-Glo luminescence, qHTS (AID 1347067; cut-off not given, nearly all actives have AC50 up to about 26 µM;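 note: cells exposed to compound for 48 hours before readout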); details: JHH-DIPG-1 glioma viability, CellTiter-Glo ATP luminescence
[7] = SU-DIPG-XXV glioma cell viability, MIPE5.0 library, qHTS (AID 1347068; cut-off not given, nearly all actives have IC50 up to about 30 µM;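 for IC50: cells exposed to compound for 48 hours before viability readout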)
[8] = viability loss in pontine glioma line – cell-based, SU-DIPG-XXV, MIPE5.0, CellTiter-Glo, qHTS, dose response (AID 1347065; cut-off not given, nearly all actives have AC50 up to about 26 µM;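 note: cells exposed to compound for 48 hours before ATP readout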); details: CellTiter-Glo ATP luminescence
[9] = modifiers of HSF1 nuclear foci, imaging, Selleck Cancer Library (AID 1347162; in the data active = plate-normalised HSF1 focus index below about 0.46); details: human cells, at 10 µM; SSMD: measured here: HSF1 foci SSMD mean; cell count: measured here: cell number; plate-normalised HSF1 focus index: stronger effect = lower value
[10] = ovarian cancer cell viability with rucaparib, profiling panel, oncology-focused library, rucaparib conditional (AID 1508598); details: patient-derived ovarian cancer cells, CellTiter-Glo viability, 144 h, stronger effect = lower value
[11] = LFS_MB_P medulloblastoma growth inhibition, cell-based, chromothripsis tumors, cisplatin or BGB combos (AID 1671449; in the data active = inhibition above about 80%;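 note: cells exposed for 96 hours; 0% = vehicle DMSO and 100% = killing by high DMSO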); details: LFS_MB_P medulloblastoma cells
[12] = HDN33 neuroblastoma growth inhibition, cell-based, chromothripsis tumors, cisplatin or BGB combos (AID 1671450; in the data active = inhibition above about 80%;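 note: cells exposed to compound for four days; 0% = vehicle DMSO and 100% = cell killing by high DMSO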); details: HDN33 neuroblastoma cells, stronger effect = higher value
[13] = ICB984 medulloblastoma cell growth inhibition, synergistic combos for chromothripsis tumors, cisplatin or BGB combos (AID 1671451; call rule not given here;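 note: cells exposed for 96 hours before readout; 0% = vehicle DMSO and 100% = killing by high DMSO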); details: ICB984 medulloblastoma cells, drug combinations, stronger effect = higher value
[14] = HTB85 osteosarcoma cell growth inhibition, synergistic combos for chromothripsis tumors, BGB or cisplatin IC20 combos (AID 1671453; in the data active = inhibition above about 80%;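 note: cells exposed for 96 hours before readout; 0% = vehicle DMSO and 100% = high DMSO killing control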); details: HTB85 osteosarcoma cells, drug combinations, stronger effect = higher value
[15] = MDA-MB-436 breast carcinoma cell growth inhibition, synergistic combos for chromothripsis tumors, BGB or cisplatin combos (AID 1671458; call rule not given here;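 note: cells exposed for 96 hours; 0% = vehicle DMSO and 100% = killing by high DMSO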); details: MDA-MB-436 breast carcinoma growth inhibition, drug combinations, stronger effect = higher value
[16] = growth inhibition of BT084 medulloblastoma cells, cell-based, ICGC_MB145, cisplatin and BGB IC40 combos (AID 1671461; in the data active = inhibition above about 80%;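 note: cells exposed to drugs for 96 hours; 0% = vehicle DMSO and 100% = high DMSO full killing control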); details: drug combinations, stronger effect = higher value
[17] = growth inhibition of RCMB18 medulloblastoma cells, cell-based, cisplatin and BGB IC40 combos (AID 1671462; in the data active = inhibition above about 80%;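 note: cells exposed to compound for four days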); details: stronger effect = higher value
[18] = sensitizers of A549 cells to miR-34 induction, primary screen, imaging, A549 dox-inducible miR-34, nuclei and caspase counts (AID 1347080;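 active = compounds whose cell count with miR-34 switched on is under 0.7 times the count with it off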); details: A549 miR-34 inducible, Hoechst nuclei count, 48 h
[19] = survival rescue of mitochondrial mutant cells in low glucose, primary screen, MELAS cybrids, Rieske KO mouse fibroblasts, CellTiter-Glo (AID 1508586;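 active = mean z-score across replicates of 1.96 or higher in either the MELAS or the Rieske mutant cell line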;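 note: z relative to plate mean and SD of compound and empty wells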)
[20] = at 0.000305 µM, OCI-C5x cells, with rucaparib 10 µM, 100% = cells with rucaparib alone
[21] = at 0.000305 µM, OCI-C5x cells, without rucaparib
[22] = at 0.000305 µM, OCI-P5x cells, with rucaparib 20 µM, 100% = cells with rucaparib alone
[23] = at 0.000305 µM, OCI-P5x cells, without rucaparib
[24] = at 0.00122 µM, OCI-C5x cells, with rucaparib 10 µM, 100% = cells with rucaparib alone
[25] = at 0.00122 µM, OCI-C5x cells, without rucaparib
[26] = at 0.00122 µM, OCI-P5x cells, with rucaparib 20 µM, 100% = cells with rucaparib alone
[27] = at 0.00122 µM, OCI-P5x cells, without rucaparib
[28] = at 0.00488 µM, OCI-C5x cells, with rucaparib 10 µM, 100% = cells with rucaparib alone
[29] = at 0.00488 µM, OCI-C5x cells, without rucaparib
[30] = at 0.00488 µM, OCI-P5x cells, with rucaparib 20 µM, 100% = cells with rucaparib alone
[31] = at 0.00488 µM, OCI-P5x cells, without rucaparib
[32] = at 0.0195 µM, OCI-C5x cells, with rucaparib 10 µM, 100% = cells with rucaparib alone
[33] = at 0.0195 µM, OCI-C5x cells, without rucaparib
[34] = at 0.0195 µM, OCI-P5x cells, with rucaparib 20 µM, 100% = cells with rucaparib alone
[35] = at 0.0195 µM, OCI-P5x cells, without rucaparib
[36] = at 0.0781 µM, OCI-C5x cells, with rucaparib 10 µM, 100% = cells with rucaparib alone
[37] = at 0.0781 µM, OCI-C5x cells, without rucaparib
[38] = at 0.0781 µM, OCI-P5x cells, with rucaparib 20 µM, 100% = cells with rucaparib alone
[39] = at 0.0781 µM, OCI-P5x cells, without rucaparib
[40] = at 0.313 µM, OCI-C5x cells, with rucaparib 10 µM, 100% = cells with rucaparib alone
[41] = at 0.313 µM, OCI-C5x cells, without rucaparib
[42] = at 0.313 µM, OCI-P5x cells, with rucaparib 20 µM, 100% = cells with rucaparib alone
[43] = at 0.313 µM, OCI-P5x cells, without rucaparib
[44] = at 1.25 µM, OCI-C5x cells, with rucaparib 10 µM, 100% = cells with rucaparib alone
[45] = at 1.25 µM, OCI-C5x cells, without rucaparib
[46] = at 1.25 µM, OCI-P5x cells, with rucaparib 20 µM, 100% = cells with rucaparib alone
[47] = at 1.25 µM, OCI-P5x cells, without rucaparib
[48] = at 5 µM, OCI-C5x cells, with rucaparib 10 µM, 100% = cells with rucaparib alone
[49] = at 5 µM, OCI-C5x cells, without rucaparib
[50] = at 5 µM, OCI-P5x cells, with rucaparib 20 µM, 100% = cells with rucaparib alone
[51] = at 5 µM, OCI-P5x cells, without rucaparib

Nc1cccc2c1CN([C@H]1CCC(=O)NC1=O)C2=O
inactive: outcome [1] | outcome [2] | outcome [3] | outcome [4] | outcome [5] | outcome [6] | outcome [7]

NC(=O)c1cnc(-c2ccc(C3(N)CCC3)cc2)c(-c2ccccc2)c1
inactive: outcome [1] | outcome [2] | outcome [3] | outcome [4] | outcome [5] | outcome [7]

CCCCc1nc2cc(/C=C/C(=O)NO)ccc2n1CCN(CC)CC
107%: inhibition ([16]; single agent, at 5 µM)
71.1%: inhibition ([12]; measured here: with cisplatin IC20 combination, at 0.5 µM)
61.6%: inhibition ([15]; measured here: cisplatin combination, at 5 µM)
99.8%: inhibition ([12]; single agent, at 5 µM) | inhibition ([14]; measured here: with BGB IC20, at 5 µM)
93.7%: inhibition ([17]; cisplatin combo, at 5 µM)
inactive: plate-normalised HSF1 focus index [9] 0.904 | viability [10, 20] 109% | viability [10, 21] 111% | viability [10, 24] 115% | viability [10, 25] 116% | viability [10, 27] 104% | viability [10, 28] 117% | viability [10, 29] 117% | viability [10, 31] 107% | viability [10, 32] 110% | viability [10, 33] 117% | viability [10, 35] 104% | viability [10, 37] 123% | inhibition ([11]; at 0.5 µM, stronger effect = higher value) -27.6% | inhibition ([12]; at 0.5 µM) 64.3% | inhibition ([13]; at 0.5 µM) -30.3% | inhibition ([14]; at 0.5 µM) 60.4% | inhibition ([15]; at 0.5 µM) 23.8% | inhibition ([16]; at 0.5 µM) 51.2% | inhibition ([17]; at 0.5 µM) 35.2%
99.7%: inhibition ([14]; single agent, at 5 µM)
11.4%: inhibition ([17]; measured here: BGB IC40 combination, at 0.05 µM)
-38.4%: inhibition ([13]; cisplatin combo, at 0.5 µM)
62.4%: inhibition ([16]; cisplatin combination, at 0.5 µM)
7710: cell count [9]
52.6%: inhibition ([15]; measured here: BGB combination, at 5 µM)
-21.7%: inhibition ([11]; measured here: combination with BGB IC40, at 0.05 µM)
101%: inhibition ([16]; cisplatin combination, at 5 µM)
-1.52: SSMD [9]
-26%: inhibition ([11]; measured here: combination with cisplatin, at 0.5 µM, stronger effect = higher value)
-44.4%: inhibition ([13]; measured here: 5 uM single agent, at 5 µM)
61.5%: inhibition ([14]; measured here: with cisplatin IC20, at 0.5 µM)
47.6%: inhibition ([17]; measured here: combination with cisplatin, at 0.5 µM)
56%: inhibition ([14]; measured here: with BGB IC20, at 0.5 µM)
-16.6%: inhibition ([13]; cisplatin combo, at 5 µM)
89.4%: inhibition ([17]; single agent, at 5 µM)
-8.13%: inhibition ([13]; BGB IC40 combo, at 0.005 µM)
104%: inhibition ([11]; measured here: combination with cisplatin, at 5 µM, stronger effect = higher value)
99.5%: inhibition ([12]; BGB combo, at 5 µM)
18.7%: inhibition ([15]; measured here: BGB combination, at 0.5 µM)
75.4%: inhibition ([11]; measured here: combination with BGB IC40, at 0.005 µM)
-12.4%: inhibition ([16]; measured here: BGB IC40 combination 0.05 uM, at 0.05 µM)
57.9%: inhibition ([12]; measured here: with BGB IC20 combination, at 0.5 µM)
13.3%: inhibition ([15]; measured here: cisplatin combination, at 0.5 µM)
99.9%: inhibition ([12]; cisplatin combo, at 5 µM) | inhibition ([14]; measured here: with cisplatin IC20, at 5 µM)
7.49%: inhibition ([13]; BGB IC20 combo, at 0.005 µM)
-13.5%: inhibition ([11]; measured here: combination with BGB IC20, at 0.005 µM)
90.2%: inhibition ([13]; BGB IC40 combo, at 0.05 µM) | inhibition ([13]; cisplatin combo, at 0.05 µM)
active: AC50 [1] 1660 nM | AC50 [2] 14800 nM | AC50 [3] 296 nM | AC50 [4] 14.8 nM | AC50 [5] 1320 nM | AC50 [8] 332 nM | AC50 [6] 1050 nM | IC50 [7] 13200 nM | viability [10, 22] 93.3% | viability [10, 23] 99.3% | viability [10, 26] 98.6% | viability [10, 30] 95.5% | viability [10, 34] 93.4% | viability [10, 36] 96.7% | viability [10, 38] 88.6% | viability [10, 39] 95.7% | viability [10, 40] 92.4% | viability [10, 41] 91.7% | viability [10, 42] 68.3% | viability [10, 43] 76.5% | viability [10, 44] 28.3% | viability [10, 45] 21.2% | viability [10, 46] 26.6% | viability [10, 47] 43.4% | viability [10, 48] 4.57% | viability [10, 49] 5.34% | viability [10, 50] 1.32% | viability [10, 51] 2.31%

COc1c(C)cnc(Cn2cnc3c(Cl)nc(N)nc32)c1C
7350: cell count [9]
4.45: SSMD [9]
active: AC50 [1] 525 nM | AC50 [2] 1180 nM | AC50 [3] 187 nM | AC50 [4] 332 nM | AC50 [5] 1050 nM | AC50 [8] 742 nM | AC50 [6] 1050 nM | z-score ([19]; MELAS cybrid survival, CellTiter-Glo 48 h, stronger effect = higher value) 2.83 | viability [10, 23] 99.7% | viability [10, 29] 82.7% | viability [10, 38] 33.6% | viability [10, 39] 68.7% | viability [10, 40] 98.4% | viability [10, 42] 20.3% | viability [10, 43] 9.78% | viability [10, 44] 12.2% | viability [10, 45] 15.4% | viability [10, 46] 9% | viability [10, 47] 7.18% | viability [10, 48] 11.2% | viability [10, 49] 10.3% | viability [10, 50] 9.01% | viability [10, 51] 6.09%
0.0158: z-score ([19]; Rieske KO mouse fibroblast survival, CellTiter-Glo 72 h)
1950: cell count ([18]; measured here: total cells with miR-34 induction, stronger effect = lower value)
1.45: fold change ([18]; measured here: relative caspase fold change +Dox/-Dox)
1960: cell count ([18]; measured here: total cells without miR-34 induction)
inactive: fold change ([18]; stronger effect = lower value, cell number ratio, induced over uninduced) 0.993 | plate-normalised HSF1 focus index [9] 1.16 | viability [10, 20] 115% | viability [10, 21] 104% | viability [10, 22] 111% | viability [10, 24] 122% | viability [10, 25] 111% | viability [10, 26] 116% | viability [10, 27] 110% | viability [10, 28] 123% | viability [10, 30] 122% | viability [10, 31] 118% | viability [10, 32] 125% | viability [10, 33] 111% | viability [10, 34] 128% | viability [10, 35] 121% | viability [10, 36] 133% | viability [10, 37] 137% | viability [10, 41] 127%

— PubChem BioAssay
